# Reference: PubChem BioAssay (NCATS)
# Values joined by “and” are separate entries in the source; they are usually repeats but may differ in a detail not shown here. Identical values can stand only once. Records with an inconclusive call do not appear. The source holds several records for some structures; these can differ, active in one and inactive in another. A number with no mark means an inactive call. Active and inactive are the calls of the source. Calls come from the whole dose curve; as a rule, active = well fitted inhibition curve with a large enough effect; inconclusive = small, poorly fitted or top-dose-only effect; inactive = flat fitted curve, though single readings scatter.
# Key:
# CRL-7250 = normal cell line; experiment: Cytotoxic Profiling of Annotated Libraries Using Quantitative High-Throughput Screening (AID 1296008); conditions: Five cell lines viability, CellTiter-Glo ATP luminescence, 48-72 h; max response: stronger effect = lower value
# Procedure, shortened: (§1)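 Cytotoxicity was measured as CellTiter-Glo ATP luminescence, read after 10 min at room temperature. Compound treatment of the cells lasted 48 or 72 hr at 37 degrees Celsius in a qHTS format.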
# HaCat [1] = experiment: as above; conditions: Five cell lines viability, CellTiter-Glo ATP luminescence, 48-72 h; max response: stronger effect = lower value
# Procedure, shortened: as §1
# NIH3T3 = experiment: as above; conditions: Five cell lines viability, CellTiter-Glo ATP luminescence, 48-72 h; max response: stronger effect = lower value
# Procedure, shortened: as §1
# KB-3-1 = experiment: as above; conditions: Five cell lines viability, CellTiter-Glo ATP luminescence, 48-72 h; max response: stronger effect = lower value
# Procedure, shortened: as §1
# MCC-13 = experiment: qHTS assay to identify novel small-molecules to repurpose for Merkel cell carcinoma treatment (AID 1296009); conditions: MCC and control cell lines, CellTiter-Glo viability, 72 h; series mostly up to 46 µM
# Procedure, shortened: (§2)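 Cell viability measured by CellTiter-Glo following 72 hr compound treatment at 37 degree celsius, with NPC and MIPE libraries tested in 8- and 11-point concentration series.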
# MCC-26 = experiment: as above; conditions: MCC and control cell lines, CellTiter-Glo viability, 72 h; series mostly up to 46 µM
# Procedure, shortened: as §2
# MKL-1 = experiment: as above; conditions: MCC and control cell lines, CellTiter-Glo viability, 72 h; series mostly up to 46 µM
# Procedure, shortened: as §2
# HACAT [2] = experiment: as above; conditions: MCC and control cell lines, CellTiter-Glo viability, 72 h; series mostly up to 44.8 µM
# Procedure, shortened: as §2
# HEK293T = experiment: as above; conditions: MCC and control cell lines, CellTiter-Glo viability, 72 h; at 44.8 µM (top of the series) unless noted
# Procedure, shortened: as §2
# % is set by controls: 0 for no effect and ±100 for the full control effect; potency is the fitted concentration of half-maximal effect.
# Note: nearly all actives have a fitted effect of over 60% in size.
compound,measurement,setting,value
CC(C)(O)c1cc2nc(-c3cnc(N)nc3)nc(N3CCOCC3)c2s1,Potency,CRL-7250,148 nM (active) and 731 nM (active)
same,Potency,HaCat [1],264 nM (active) and 1.64 µM (active)
same,Potency,NIH3T3,418 nM (active)
COc1ccc(-c2cc3c(C)nc(N)nc3n(C3CCC(OCCO)CC3)c2=O)cn1 (stereo not given),Potency,CRL-7250,23.5 nM (active) and 231 nM (active)
same,Potency,HaCat [1],52.6 nM (active) and 2.31 µM (active)
same,Potency,KB-3-1,105 nM (active) and 517 nM (active)
same,Potency,NIH3T3,1300 nM (active)
same,Potency,MCC-13,1870 nM (active)
same,Potency,MCC-26,1320 nM (active)
same,Potency,MKL-1,4180 nM (active)
Nc1nc(Nc2ccc(S(N)(=O)=O)cc2)nn1C(=O)c1c(F)cccc1F,Potency,CRL-7250,18.7 µM (active)
same,Potency,KB-3-1,3260 nM (active)
same,Potency,NIH3T3,10.5 µM (active) and 11.6 µM (active)
CC=C1NC(=O)[C@H]2CSSCCC=C[C@H](CC(=O)N[C@H](C(C)C)C(=O)N2)OC(=O)[C@H](C(C)C)NC1=O,Potency,CRL-7250,0.0187 µM (active)
same,Potency,HaCat [1],37.2 nM (active)
same,Potency,NIH3T3,46.9 nM (active)
same,Potency,MCC-13,235 nM (active)
Clc1ccc2ncc(-c3cccc(NC4CNC4)n3)n2c1,outcome,CRL-7250,inactive
same,outcome,HaCat [1],inactive
same,outcome,KB-3-1,inactive
same,outcome,NIH3T3,inactive
same,Potency,HACAT [2],inactive
same,outcome,HEK293T,inactive
same,Potency,MCC-13,inactive
Cn1c2cc(S(C)=O)sc2c2cnn(Cc3cccc(N)c3)c(=O)c21 (stereo not given),max response,CRL-7250,0.238%
same,max response,HaCat [1],-2.01%
same,max response,KB-3-1,-13.5%
same,max response,NIH3T3,-11.6%
same,Potency,MCC-13,inactive
same,Potency,MKL-1,inactive
CC(C)[C@H](C(=O)Nc1ccc(C(=O)NO)cc1)c1ccccc1,Potency,CRL-7250,4.18 µM (active)
same,Potency,HaCat [1],5900 nM (active)
same,Potency,KB-3-1,2350 nM (active)
same,Potency,MCC-13,5260 nM (active)
same,Potency,MKL-1,935 nM (active)
CC(C)c1nn(-c2c(Cl)cccc2Cl)c2nc(Cc3ccc(OCCO)cc3)[nH]c(=O)c12,Potency,CRL-7250,0.0291 µM (active)
same,Potency,HaCat [1],118 nM (active) and 231 nM (active)
same,Potency,KB-3-1,58 nM (active)
same,Potency,NIH3T3,93.5 nM (active) and 130 nM (active)
same,Potency,MCC-13,105 nM (active)
same,Potency,MKL-1,132 nM (active)
Cc1[nH]c2ccccc2c1CCNCc1ccc(C=CC(=O)NO)cc1,Potency,CRL-7250,1.05 µM (active)
same,Potency,KB-3-1,148 nM (active)
same,Potency,NIH3T3,743 nM (active)
same,Potency,MCC-13,833 nM (active)
same,Potency,MCC-26,935 nM (active)
same,Potency,MKL-1,332 nM (active)
Nc1nc(-c2nn(Cc3ccccc3F)c3ncccc23)nc(N)c1N1CCOCC1,max response,CRL-7250,-1.46%
same,max response,HaCat [1],-22.5%
same,max response,KB-3-1,6.89%
same,max response,NIH3T3,-10.6%
same,Potency,MCC-13,inactive
same,Potency,MKL-1,inactive
Cn1c2ccccc2c2c3c(c4c5ccccc5n(CCC#N)c4c21)CNC3=O,Potency,CRL-7250,14.6 µM (active)
same,max response,KB-3-1,4.23% and -14.5%
same,Potency,NIH3T3,10500 nM (active)
same,max response,NIH3T3,-14.2%
COc1cc2c(Oc3ccc(NC(=O)C4(C(=O)Nc5ccc(F)cc5)CC4)cc3F)ccnc2cc1OCCCN1CCOCC1,Potency,CRL-7250,10.5 µM (active) and 8.2 µM (active)
same,Potency,HaCat [1],4.18 µM (active) and 6.51 µM (active)
same,Potency,KB-3-1,1.32 µM (active) and 2.91 µM (active)
same,Potency,NIH3T3,526 nM (active) and 731 nM (active)
same,Potency,MCC-13,14800 nM (active)
same,Potency,MCC-26,4690 nM (active)
same,Potency,MKL-1,4690 nM (active)
CNc1nccc(-c2cccnc2Oc2cc(C(=O)Nc3cccc(C(F)(F)F)c3)ccc2C)n1,Potency,CRL-7250,7.31 µM (active)
same,outcome,KB-3-1,inactive
same,Potency,NIH3T3,18400 nM (active)
same,Potency,MKL-1,inactive
N#Cc1c(O)c2c(-c3ccc(-c4ccccc4O)cc3)csc2[nH]c1=O,max response,CRL-7250,-0.58% and 1.34%
same,outcome,HaCat [1],inactive
same,outcome,KB-3-1,inactive
same,max response,NIH3T3,-1.37%
same,outcome,NIH3T3,inactive
same,Potency,HACAT [2],inactive
same,Potency,MCC-13,inactive
same,Potency,MCC-26,inactive
same,Potency,MKL-1,inactive
C=CC(=O)N1CCC[C@@H](n2nc(-c3ccc(Oc4ccccc4)cc3)c3c(N)ncnc32)C1,max response,CRL-7250,2.95%
same,Potency,HaCat [1],1320 nM (active)
same,max response,KB-3-1,-15.2% and 0.931%
same,Potency,HACAT [2],1300 nM (active)
same,Potency,MCC-13,inactive
same,Potency,MKL-1,inactive
COc1ccc(CC2c3cc(OC)c(OC)cc3CC[N+]2(C)CCC(=O)OCCCCCOC(=O)CC[N+]2(C)CCc3cc(OC)c(OC)cc3C2Cc2ccc(OC)c(OC)c2)cc1OC (stereo not given),max response,CRL-7250,-0.557%
same,max response,HaCat [1],3.6%
same,max response,KB-3-1,4.25% and 0.363%
same,max response,NIH3T3,-6.84%
same,"activity change, negative = cytotoxicity",MCC-13,-6.08% [at 9.22 µM]
same,"activity change, negative = cytotoxicity",MKL-1,-7.93% [at 9.22 µM]
O=C(C=Cc1cccnc1)NCCCCC1CCN(C(=O)c2ccccc2)CC1,Potency,CRL-7250,0.0743 µM (active)
same,Potency,HaCat [1],372 nM (active)
same,Potency,KB-3-1,13.2 nM (active)
same,Potency,NIH3T3,37.2 nM (active)
same,Potency,MCC-13,52.6 nM (active)
same,Potency,MCC-26,20.9 nM (active)
